Assay outcomes as filed in PubChem BioAssay.
Compounds with a hit are over-represented: about 12% of the library has one in this group of screens.
L3MBTL1 inh – inhibitors of human L3MBTL1; AID 485360; Potency, µM (top dose mostly 57.1 µM), usual class: inhibitors; Q9Y468; 0.66% of 230,000 active; AlphaScreen L3MBTL1–H3K9me1 peptide binding; also: nearly all actives have a fitted effect of over 60% in size
Target sequence (Q9Y468 whole entry, looked up): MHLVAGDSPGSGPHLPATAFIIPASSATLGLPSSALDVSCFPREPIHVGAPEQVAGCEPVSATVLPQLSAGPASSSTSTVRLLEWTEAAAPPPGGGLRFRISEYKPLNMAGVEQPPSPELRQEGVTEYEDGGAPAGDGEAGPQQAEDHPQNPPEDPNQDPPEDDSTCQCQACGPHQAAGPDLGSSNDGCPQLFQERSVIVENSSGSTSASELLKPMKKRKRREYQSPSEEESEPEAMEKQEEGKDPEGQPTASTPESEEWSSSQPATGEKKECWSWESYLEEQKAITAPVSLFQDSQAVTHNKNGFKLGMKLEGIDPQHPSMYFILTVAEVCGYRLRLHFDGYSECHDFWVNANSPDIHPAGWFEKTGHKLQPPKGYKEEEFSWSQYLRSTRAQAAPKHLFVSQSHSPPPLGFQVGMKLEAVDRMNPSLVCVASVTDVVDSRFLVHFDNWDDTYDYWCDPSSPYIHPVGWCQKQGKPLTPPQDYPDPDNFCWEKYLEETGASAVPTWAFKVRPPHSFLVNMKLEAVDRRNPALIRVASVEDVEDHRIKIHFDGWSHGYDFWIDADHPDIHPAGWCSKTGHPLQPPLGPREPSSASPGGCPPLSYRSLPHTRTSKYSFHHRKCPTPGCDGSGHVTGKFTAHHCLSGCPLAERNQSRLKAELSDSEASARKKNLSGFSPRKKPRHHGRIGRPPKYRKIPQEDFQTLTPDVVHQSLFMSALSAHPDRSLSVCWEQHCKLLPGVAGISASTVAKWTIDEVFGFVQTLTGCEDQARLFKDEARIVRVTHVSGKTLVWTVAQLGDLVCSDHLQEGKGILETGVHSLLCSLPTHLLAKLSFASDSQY
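AlphaScreen proximity signal between nickel-chelate acceptor and streptavidin donor beads (final 10 ug/mL) reports binding of 50 nM L3MBTL1 to 75 nM biotin-H3 K9me1 peptide; complex incubated with compounds 30 min at room temperature; cefsulodin titration as control.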
BAZ2B inh – BAZ2B (human) inhibition; AlphaScreen BAZ2B-H3K14Ac peptide displacement; Potency, µM (top dose mostly 114 µM), most hits filed as inhibitors; 4.4% of 360,000 active; AID 504333; also: nearly all actives have a fitted effect of over 60% in size
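Compounds, titrated to a top concentration of 110 uM, were incubated 30 min at room temperature with preformed BAZ2B/acetyl-K14 H3 peptide complex (50 nM each). Proximity signal was measured by AlphaScreen after 20 min with beads.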
G9a inh – inhibitors of human histone lysine methyltransferase G9a; 8.8% of 350,000 active; Q96KQ7; AID 504332; G9a H3K9 monomethylation, AlphaScreen, 2 h; Potency, µM (doses to about 102 µM), usual class: inhibitors; also: nearly all actives have a fitted effect of over 75% in size
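Methyltransferase reactions run at room temperature for 2 h (20 nM enzyme, 500 nM biotin-H3K9 peptide, 20 uM SAM) after a 15 min compound preincubation; product detected by AlphaScreen beads and anti-H3K9me1 antibody.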
Sfp inh – inhibitors of Bacillus subtilis Sfp phosphopantetheinyl transferase. Q9F4F7. Biochemical Sfp PPTase activity, qHTS. Potency, µM, actives largely listed as inhibitors. 3.5% of 310,000 active;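 also: the enzyme is Sfp with the accession as filed and its product quenches rhodamine fluorescence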
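Compounds were incubated with enzyme (final 15 nM) for 15 min at room temperature before substrate addition started the reaction. Fluorescence at 525 nm excitation, 598 nm emission was recorded immediately and after 30 minutes.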
HP1b binding inh – HP1-beta chromodomain-methylated histone interaction inhibition | AlphaScreen HP1-beta / biotin-H3K9me3 peptide binding | AID 540317 | Potency, µM (series often up to 114 µM), most hits filed as inhibitors | 0.56% of 390,000 active; also: nearly all actives have a fitted effect of over 70% in size
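Compound inhibition of the preformed complex between 50 nM HP1-beta and 50 nM biotinylated H3K9me3 peptide was read by AlphaScreen. Buffer was PBS pH 7.4 with 0.01% Tween-20. Incubations ran 30 min at room temperature, with 10 ug/mL donor/acceptor beads.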
JMJD2A Tudor – blocks the human JMJD2A Tudor domain; Potency, µM (titrated, usually from 114 µM), usual class: inhibitors; 4.4% of 390,000 active; O75164; AlphaScreen JMJD2A-Tudor / H3K4me3 peptide binding; also: nearly all actives have a fitted effect of over 50% in size
Hits are given with their value; - = inactive; ? = inconclusive; . = no result given; ! = not active in a repeat; [ ] = another dose, or the depositor's remark. Calls follow the shape of the dose curve; as a rule, active = well fitted curve in the direction sought with a large enough effect; inconclusive = small, poorly fitted or top-dose-only effect, or another doubt; inactive = no such curve, though single readings can be large; an effect the other way counts as inactive or inconclusive.

SMILES | L3MBTL1 inh | BAZ2B inh | G9a inh | Sfp inh | HP1b binding inh | JMJD2A Tudor
COc1ccc(S(=O)(=O)CCC(=O)N2CCN(c3ccc(C(C)=O)cc3)CC2)cc1 | . | - | 31.6µM | - | - | -
CC1=C(C(=O)Nc2ccc(C)cc2C)C(c2cccn2C)n2ncnc2N1 (centres undefined) | . | - | - | . | - | -
O=C(O)c1cc(=O)c2cccc(O)c2[nH]1 | . | . | -[2.33 µM] | 79.4µM! | - | 28.2µM
COc1ccc(NC(=O)CN2C(=O)c3ccccc3S2(=O)=O)cc1S(=O)(=O)N1CCOCC1 | - | - | 50.1µM | . | - | -
COc1ccccc1-c1nccc(NC2CCNCC2)n1 | . | . | -[0.501 µM] | - | . | .
CN1CCN(C2=Nc3ccccc3Sc3ccc(Cl)cc32)CC1 | . | . | - | - | . | .
COc1cc(/C=C(\C#N)c2nc3ccc(C)cc3[nH]2)cc([N+](=O)[O-])c1O | ? | 12.6µM | . | - | 35.5µM | 39.8µM
CCOc1cccc(C2/C(=C(/O)c3ccc4c(c3)CC(C)O4)C(=O)C(=O)N2Cc2ccncc2)c1 (centres undefined) | . | - | . | - | - | 22.4µM
CC1CCC(C(C)C)[C@H](OC(=O)c2ccccc2)C1 (some centres undefined) | . | . | . | - | . | .
COc1ccc(C2C(=O)N(C3CCCCCC3)CC(=O)N2Cc2ccc(C)cc2)cc1 (centres undefined) | . | - | - | . | - | -
COC(=O)c1cc2oc(C)cc2n1CC(=O)N1CCCc2ccccc21 | - | 89.1µM | ? | 56.2µM | - | ?
COc1ccc(N2CCN(c3oc(/C=C/c4cc(OC)c(OC)c(OC)c4)nc3C#N)CC2)cc1 | . | ? | ? | . | - | ?
CC(C)Cc1nnc(NC(=O)c2cccc(S(=O)(=O)N3CCOCC3)c2)s1 | - | - | - | . | - | -
CCOc1cccc(=O)c2c(C)n(-c3ccc(C(=O)O)cc3)c(C)c12 | ? | 50µM | . | 28µM | ? | ?
COc1ccc(C(=O)Oc2ccc(C(c3c(C)[nH][nH]c3=O)c3c(C)[nH][nH]c3=O)cc2OC)cc1 | . | ? | - | . | - | ?
Cc1ccc([N+](=O)[O-])cc1S(=O)(=O)N1CCCC1 | ? | - | ? | - | - | -
O=C(Cn1c(=O)n(Cc2ccco2)c(=O)c2cccnc21)Nc1ccccc1F | . | - | - | . | - | -
CSc1ccc(C2c3[nH]c4ccccc4c3CCN2C(=O)c2cc(C)n(C)n2)cc1 (centres undefined) | ? | ? | . | - | . | .
Cc1ccc(CCNC(=O)c2c[nH]c3ccc(S(=O)(=O)Nc4ccc(C)cc4C)cc3c2=O)cc1 | ? | - | -[12.7 µM] | . | - | -
C#CCOCCOCCOCCNc1nc(N2CCN(C(=O)C([C@@H](C)CC)n3cc(C(N)Cc4ccc(O)cc4)nn3)CC2)nc(N2CCN(C(=O)[C@H](CCC(=O)O)n3cc(C(N)Cc4ccc(O)cc4)nn3)CC2)n1 (some centres undefined) | - | 56µM | ? | - | - | 50µM
CCOC(=O)N1CCN(C2=C(NS(=O)(=O)c3ccc(C)cc3)C(=O)c3ccccc3C2=O)CC1 | . | 8.9µM | 22µM | 79µM | 20µM | 22µM
Cc1ccc(-n2ncc3c(NCc4ccccc4)ncnc32)cc1Cl | . | - | - | . | - | -
COc1ccc2c(c1)c1c(c(=O)n(-c3ccc(F)c(Cl)c3)c(=O)n1Cc1ccccc1C)n2C | . | - | - | . | - | -
COc1ccccc1NS(=O)(=O)c1cc(NC(=O)Nc2ccc(Cl)cc2Cl)ccc1N1CCCCC1 | - | - | 3.55µM | - | ? | -
Nc1[nH]c(N=NC(=O)c2ccc(F)cc2)c2ccccc12 | - | ? | - | - | - | -
SMILES | L3MBTL1 inh | BAZ2B inh | G9a inh | Sfp inh | HP1b binding inh | JMJD2A Tudor
CCOC(=O)C1=C(C)OC(N)=C(C#N)C1c1cc2c(cc1Br)OCO2 (centres undefined) | - | - | ? | - | - | -
O=c1cc(-c2ccccc2)[nH]n1-c1nc2ccccc2[nH]1 | ? | 28µM | - | - | - | 56µM
CCCn1ccc2c(OCC(=O)NCc3ccccc3Cl)cccc2c1=O | . | - | - | . | - | -
C=C(C)[C@@H]1CC=C(CN2CCN(Cc3ccccc3)CC2)CC1 | . | ? | 50.1µM | - | - | ?
Nc1ccc(-c2nc3ccccc3o2)cc1 | . | - | -[2.33 µM] | - | - | 39.8µM
Cc1cc(C)nc(SCc2nnc(SCC(=O)Nc3nc(-c4ccccc4)cs3)n2C)n1 | - | - | - | - | - | -[11.4 µM]
CCCN1CCCc2cc(CN(CCCN3CCOCC3)C(=O)Nc3ccc(CC)cc3)ccc21 | . | 8.91µM | 12.6µM | . | ? | ?
CCCOC(=O)C1=C(C)N(C)C(=O)NC1c1cc2c(cc1[N+](=O)[O-])OCO2 (centres undefined) | ? | ? | 10µM | 14µM | - | ?
CC(O)CNc1nc2sc3c(c2c(=O)n1CCc1ccccc1)CCCCC3 (centres undefined) | - | ? | 50µM | - | ? | ?
Cc1cc(C(=O)COC(=O)c2ccc3c(c2)OCO3)c(C)n1CC1CCCO1 (centres undefined) | - | ? | 50µM | - | - | -
Cc1cc(C)c2oc(-c3ccc(C)c(NC(=O)/C=C/c4ccco4)c3)nc2c1 | . | ? | 10µM | . | ? | 56µM
COCc1nnc(NC(=O)c2ccc(S(=O)(=O)N(C)C3CCCCC3)cc2)o1 | - | ? | ? | - | - | 79.4µM
CC(C)=C1Cc2ccccc2C1=O | - | - | - | - | - | -
Cc1cc(C)c2c(n1)sc1c(N3CCN(CCO)CC3)ncnc12 | - | - | -[12.7 µM] | - | - | -
O=C(COC(=O)Cn1cnc2ccccc21)Nc1ccc2c(c1)C(=O)c1ccccc1C2=O | - | - | ? | - | - | -
Cc1ccc([N+](=O)[O-])cc1S(=O)(=O)NCCc1c(C)[nH]c2ccccc12 | - | 50µM | ? | - | - | ?
Cc1ccc(CNC(=O)c2cccc(-n3cnc4cccnc43)c2)cc1 | . | - | - | . | - | -
COC(c1ccccc1Br)C(C)/C=C/CCO (centres undefined) | . | . | . | - | . | .
O=C(Nc1nnc(S(=O)(=O)N2CCCCCC2)s1)c1ccc(Br)cc1 | - | - | 14µM! | - | ? | ?
O=C1NN(c2ccccc2)C(=O)/C1=C\c1ccc(-c2cc([N+](=O)[O-])ccc2O)o1 | ? | 32µM | . | 79µM | 45µM | 50µM
CC1(C)Cc2c(sc(NC(=O)C(C)(C)C)c2C#N)C(C)(C)N1 | - | - | - | - | - | -
CO/N=C(\C(=O)N[C@@H]1C(=O)N2C(C(=O)O)=C(COC(C)=O)CS[C@@H]12)c1csc(N)n1 | . | . | -[12.7 µM] | ? | . | .
CC(=O)c1cc(NC(=O)c2ccc(C)cc2)c(=O)oc1/C=C/N(C)C | - | - | -[12.7 µM] | - | - | -
O=[N+]([O-])c1ccc(N2CCN(S(=O)(=O)c3ccccc3)CC2)cc1NCCN1CCOCC1 | - | - | 20µM | - | - | -
O=C(Cc1ccc(Cl)cc1)Nc1ccc(S(=O)(=O)Nc2ncccn2)cc1 | - | - | 79.4µM | - | - | -
Cn1c2c(c(=O)n(C)c1=O)C(c1ccc(F)cc1)C(C#N)=C(N)O2 (centres undefined) | - | - | 45µM | - | - | -
COc1ccc(CNC(=O)C2CCN(Cc3nc(-c4ccc(OC)c(OC)c4)oc3C)CC2)cc1 | . | - | - | . | - | -
COc1ccc(NC(=O)N2CC[C@@]3(CCCN(C(=O)c4ccncc4)C3)C2)cc1 | . | . | -[12.7 µM] | - | . | .
Cc1ccc(CN2C(=O)C[C@@H](NS(=O)(=O)c3ccc4ccccc4c3)C/C=C\C2c2ccc(C)cc2)cc1 (some centres undefined) | . | . | 6.31µM | - | . | .
